Screens from PubChem BioAssay.
Compounds with a hit are over-represented: about 2.5% of the library has one in this group of screens.
GRK2 aptamer HTS = compounds blocking aptamer binding on GRK2 – biochemical, human GRK2, bead flow cytometry, HTS, primary screen. Beta-adrenergic receptor kinase 1 (Homo sapiens), P25098. FAM-aptamer displacement from GRK2. inhibition of aptamer binding, % at 10 µM. 0.59% of 330,000 active. AID 488847, 2010;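 active = inhibition of aptamer binding above 40%, roughly 3 SD of noise, on plates passing a quality check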;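 also: median bead fluorescence of bound FAM aptamer so fluorescent compounds give negative values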
Target sequence (P25098 whole entry, looked up): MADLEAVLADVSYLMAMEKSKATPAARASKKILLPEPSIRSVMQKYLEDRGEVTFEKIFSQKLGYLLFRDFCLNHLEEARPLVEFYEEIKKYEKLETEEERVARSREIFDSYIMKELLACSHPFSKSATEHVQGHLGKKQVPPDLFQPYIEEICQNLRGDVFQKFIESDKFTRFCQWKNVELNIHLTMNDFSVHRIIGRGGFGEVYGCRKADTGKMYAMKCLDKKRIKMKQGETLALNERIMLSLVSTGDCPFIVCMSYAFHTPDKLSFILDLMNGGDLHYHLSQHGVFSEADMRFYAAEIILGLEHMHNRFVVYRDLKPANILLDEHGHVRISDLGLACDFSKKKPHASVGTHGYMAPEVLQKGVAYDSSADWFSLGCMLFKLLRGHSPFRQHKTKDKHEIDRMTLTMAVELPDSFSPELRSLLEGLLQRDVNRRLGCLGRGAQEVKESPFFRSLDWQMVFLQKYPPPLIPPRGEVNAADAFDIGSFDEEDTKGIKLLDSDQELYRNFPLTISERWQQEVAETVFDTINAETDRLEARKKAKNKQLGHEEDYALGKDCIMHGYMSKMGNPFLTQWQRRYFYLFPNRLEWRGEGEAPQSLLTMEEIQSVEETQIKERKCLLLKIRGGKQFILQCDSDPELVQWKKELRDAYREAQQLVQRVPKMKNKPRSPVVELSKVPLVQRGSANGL
MEKK2 mut-MEK5 = MEK5 binding signal on mutant MEKK2 PB1, primary screen, biochemical, multiplex bead flow cytometry, Alexa488-MEK5 | Alexa488-MEK5 binding to MEKK2 mutant | percent response, % at 10 µM | 0.35% of 290,000 active | AID 1530, 2009; in the data active = percent response above about 24%, passing the limit was not always enough
MEKK3 PB1 HTS = modulators of MEKK3-MEK5 PB1 binding, primary screen, biochemical, wildtype MEKK3, multiplex bead flow cytometry, Alexa488-MEK5; Mitogen-activated protein kinase kinase kinase 3 (Homo sapiens), Q99759; bead-based flow cytometry, Alexa488-MEK5 binding to MEKK3; actives lie on both sides; 0 = blocked by unlabeled MEK5, 100 = vehicle; binding response (% of control), % at 10 µM; 1.4% of 290,000 active; AID 1529, 2009;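 active = binding response more than 3 SD above or below the average of its plate-row segment, actives on both sides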;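 also: Alexa488 bead fluorescence after subtracting the streptavidin-only scavenger bead signal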
MEKK2wt PB1 HTS = modulators of MEK5 binding to wildtype MEKK2, primary screen, biochemical, multiplex bead flow cytometry, Alexa488-MEK5. binding response (% of control), % at 10 µM. Mitogen-activated protein kinase kinase kinase 2 (Homo sapiens), Q9Y2U5. AID 1531, 2009. 1.1% of 290,000 active. Alexa488-MEK5 binding to MEKK2 WT; actives lie on both sides; in the data active = binding response below about 67% or above about 130%
MEKK2wt confirm = modulators of MEK5 binding to wildtype MEKK2, confirmation, biochemical, single concentration, multiplex bead flow cytometry. shares compounds with MEKK3 PB1 HTS. Alexa488-MEK5 binding to MEKK2 WT; actives lie on both sides. binding response (% of control), % at 10 µM. 2.4% of 5,900 active; in the data active = binding response below about 16% or above about 210%; inactive = in between
MEKK2mut confirm = mutant MEKK2 PB1-MEK5 binding signal retest – biochemical, single concentration, multiplex bead flow cytometry, confirmation | shares compounds with MEKK3 PB1 HTS | 2% of 5,900 active | Alexa488-MEK5 binding to MEKK2 mutant | percent response, % at 10 µM; in the data active = percent response mostly above about 71%, no sharp cut-off; inactive = mostly below about 38%;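 also: higher means compound restores mutant binding toward wildtype level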
MEKK3-MEK5 inh = MEKK3 wild-type PB1 binding to MEK5, inhibitors, confirmation, biochemical, bead multiplex flow cytometry, single concentration, wildtype | shares compounds with MEKK3 PB1 HTS | Alexa488-MEK5 binding to MEKK3; hits give low values | binding response (% of control), % at 10 µM | 1.8% of 5,900 active | AID 1894, 2009;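 active = binding response below 72% of control, or above a set upper limit, though filed actives all read lower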;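 also: lower values mean stronger disruption of MEK5 binding to MEKK3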
Large screens that a line does not name were inactive (follow-up assays come after a bar, where shown); [ ] = dose if it differs, or a comment.

CCCCNC(=S)N(CCN(CC)CC)Cc1cc2cc3c(cc2[nH]c1=O)OCO3	MEKK2 mut-MEK5 24.0 | MEKK2wt confirm inactive | MEKK2mut confirm inactive | MEKK3-MEK5 inh inactive
C/C(=N\Nc1nc2ccccc2s1)c1ccc(Br)s1	MEKK2wt PB1 HTS 138 | MEKK2wt confirm inactive | MEKK2mut confirm inactive | MEKK3-MEK5 inh inactive
O=C(C[n+]1cc(-c2ccc(Cl)cc2)n2c1CCC2)Nc1nc(-c2ccc(F)cc2)cs1	MEKK2wt PB1 HTS 177 | MEKK2wt confirm inactive | MEKK2mut confirm inactive | MEKK3-MEK5 inh inactive
COc1cc(OC)c2c(-c3ccccc3)cc(=O)oc2c1C(CCN1CCN(c2ccccc2)CC1)c1ccc(N(C)C)cc1 (stereo not drawn)	none (no result: GRK2 aptamer HTS)
CCOc1ccccc1NC(=O)CSc1nc2nc(-c3cccs3)cc(C(F)(F)F)c2c(=O)[nH]1	MEKK3 PB1 HTS 73[inhibitor], MEKK2wt PB1 HTS 59[inhibitor] | MEKK2wt confirm inactive | MEKK2mut confirm inactive | MEKK3-MEK5 inh inactive
Cc1cccnc1NC(=O)CCNC(=O)c1ccc(Cl)cc1	none
CN1C(=CC=C2C=C(I)C(=O)C(I)=C2)C(C)(C)c2ccccc21	MEKK3 PB1 HTS 40[inhibitor], MEKK2wt PB1 HTS -1.0[inhibitor] (no result: GRK2 aptamer HTS) | MEKK2wt confirm inactive | MEKK2mut confirm inactive | MEKK3-MEK5 inh 68
COc1ccc(NC(=O)CSc2nnc(Cn3cnc4ccccc43)n2C)cc1	none
O=C(COC(=O)c1c2c(nc3ccccc13)/C(=C/c1cccc([N+](=O)[O-])c1)CCC2)NC1CCS(=O)(=O)C1 (stereo not drawn)	none
Cc1ccc2nc(N3CCOCC3)c3nncn3c2c1	none
COC(=O)c1ccc(NC(=S)N2CCN(Cc3cccc(C)c3)CC2)cc1	none
CCOC(=O)c1c(CSc2ccccc2)n(C)c2cc(Br)c(OCC(O)CNC(CO)(CO)CO)cc12 (stereo not drawn)	MEKK3 PB1 HTS 69[inhibitor] | MEKK2wt confirm inactive | MEKK2mut confirm inactive | MEKK3-MEK5 inh inactive
CCN1CCN(c2ccc(NC(=O)COc3ccccc3Cl)cc2)CC1	none
C=CCc1cccc(CNc2c(C)cc(C)cc2C)c1O	MEKK3 PB1 HTS 70.0[inhibitor] | MEKK2wt confirm inactive | MEKK2mut confirm inactive | MEKK3-MEK5 inh inactive
Cc1ccc(C(=O)Cn2nc(C(=O)O)c3ccccc3c2=O)cc1C	none
CC(C)NC(=O)C(OC(=O)c1ccccc1)C(OC(=O)c1ccccc1)C(=O)O (stereo not drawn)	MEKK3 PB1 HTS 123 | MEKK2wt confirm inactive | MEKK2mut confirm inactive | MEKK3-MEK5 inh inactive
Cc1cccc2sc(N(CCCN(C)C)C(=O)c3sc4ccccc4c3Cl)nc12	MEKK2 mut-MEK5 53, MEKK2wt PB1 HTS 197 | MEKK2wt confirm inactive | MEKK2mut confirm inactive | MEKK3-MEK5 inh inactive
Cc1ccc(C(=O)NCCCNC(=O)COc2ccc(Cl)c(C)c2)cn1	none (no result: MEKK2 mut-MEK5, MEKK3 PB1 HTS, MEKK2wt PB1 HTS)
Cc1ccc2nc(N(CCCN(C)C)C(=O)c3ccc(Br)s3)sc2c1	MEKK2wt PB1 HTS 169 | MEKK2wt confirm inactive | MEKK2mut confirm inactive | MEKK3-MEK5 inh inactive
COc1ccccc1CNC(=O)c1ccc(-c2ccccc2)cc1	none
S=C(Nc1ccc(Cl)cc1Cl)NC1CCN(Cc2ccccc2)CC1	MEKK2 mut-MEK5 53 | MEKK2wt confirm inactive | MEKK2mut confirm inactive | MEKK3-MEK5 inh inactive
c1ccc2nc(-c3ccc4c(c3)OCO4)ccc2c1	none
COc1ccc(CCNC(=O)CN2CCN(Cc3ccccc3F)C2=O)cc1OC	none
Cc1c(C)c2ccc(OCC(=O)NCCN3CCOCC3)cc2oc1=O	none
COc1ccc(C(CCN2CCCC(C)C2)c2c(OC)cc(OC)c3c(C)cc(=O)oc23)cc1 (stereo not drawn)	MEKK2wt PB1 HTS 138.0 | MEKK2wt confirm inactive | MEKK2mut confirm inactive | MEKK3-MEK5 inh inactive
COC(=O)CCCC1=CC2=CC(=O)C(C)(OC(=O)c3cccs3)C(=O)C2=CN1C1CC1 (stereo not drawn)	MEKK2wt PB1 HTS 142 | MEKK2wt confirm inactive | MEKK2mut confirm inactive | MEKK3-MEK5 inh inactive
C#CCOCCOCCOCCNc1nc(N2CCN(C(=O)[C@H](CCCCN)n3cc([C@@H](N)CO)nn3)CC2)nc(N2CCN(C(=O)[C@H](Cc3cc4ccccc4[nH]3)n3cc([C@@H](N)CO)nn3)CC2)n1	MEKK2wt PB1 HTS 139 | MEKK2wt confirm inactive | MEKK2mut confirm inactive | MEKK3-MEK5 inh inactive
CCC(=O)Nc1ccc(C(=O)CSc2nnc(-c3ccc(O)cc3)n2CC2CCCO2)cc1OC (stereo not drawn)	none (no result: MEKK2 mut-MEK5, MEKK3 PB1 HTS, MEKK2wt PB1 HTS)
O=C(CSc1nc2ccccc2[nH]1)Nc1nc(-c2ccc(Br)cc2)cs1	MEKK3 PB1 HTS 173 | MEKK2wt confirm inactive | MEKK2mut confirm inactive | MEKK3-MEK5 inh inactive
Cc1cc(C)c2c(n1)sc1c(O)cc(=O)[nH]c12	MEKK3 PB1 HTS 122 | MEKK2wt confirm inactive | MEKK2mut confirm inactive | MEKK3-MEK5 inh inactive
COc1ccccc1NS(=O)(=O)c1cccc(C(=O)N/N=C2\CC(=O)CC(C)(C)C2)c1	MEKK3 PB1 HTS 142 | MEKK2wt confirm inactive | MEKK2mut confirm inactive | MEKK3-MEK5 inh inactive
COc1ccc(CNCc2cccn2C)cc1	MEKK2 mut-MEK5 28 | MEKK2wt confirm inactive | MEKK2mut confirm inactive | MEKK3-MEK5 inh inactive
CCC12CN3CCN(CC(C3)/C1=N\NC(=O)Nc1ccccc1)C2	MEKK3 PB1 HTS 129.0 | MEKK2wt confirm inactive | MEKK2mut confirm inactive | MEKK3-MEK5 inh inactive
CC(C)COc1cc(=O)[nH]c(SCC(C)C)n1	none
O=C(COC(=O)COc1ccccc1)Nc1ccccc1OC(F)F	MEKK3 PB1 HTS 72[inhibitor] | MEKK2wt confirm inactive | MEKK2mut confirm inactive | MEKK3-MEK5 inh inactive
COc1ccc(Cl)cc1NC(=O)CN1C(=O)NC(C)(Cc2ccc(OC)c(OC)c2)C1=O (stereo not drawn)	none (no result: MEKK2 mut-MEK5, MEKK3 PB1 HTS, MEKK2wt PB1 HTS)
Cc1ccc2c(c1)C(=O)C(=O)N2Cc1ccc(F)cc1	none (no result: MEKK2 mut-MEK5, MEKK3 PB1 HTS, MEKK2wt PB1 HTS)
Cc1ccc(NCC(=O)N/N=C/c2ccncc2)cc1	MEKK3 PB1 HTS 137 | MEKK2wt confirm inactive | MEKK2mut confirm inactive | MEKK3-MEK5 inh inactive
COc1cccc(C(=O)COc2cccc(NC(=O)c3ccco3)c2)c1	none
C=CCOC(=O)C1=C(C)NC(=O)NC1c1ccc(N(C)C)cc1 (stereo not drawn)	none
CC(C)(C)c1ccc(C(=O)OCC(=O)Nc2sc3c(c2C#N)CCC3)cc1	MEKK3 PB1 HTS 132.0 | MEKK2wt confirm inactive | MEKK2mut confirm inactive | MEKK3-MEK5 inh inactive
CCCN(CCC)CCCNC(=O)c1ccc2c(c1)N(CC)C(=O)c1ccccc1S2=O (stereo not drawn)	none
COc1ccccc1C1CN=NC12CCCc1ccccc1C2=O (stereo not drawn)	MEKK3 PB1 HTS 24[inhibitor], MEKK2wt PB1 HTS 33[inhibitor] | MEKK2wt confirm inactive | MEKK2mut confirm inactive | MEKK3-MEK5 inh inactive
